Results on 12 molecules are retold here after publication PMC5540273 (PLoS ONE, 2017).

Among the test systems are ABL2; ACVR1B; ACVR1; ACVR2A; ACVR2B; ACVRL1; ADCK4; AKT1; AKT2; AKT3; ALK; ANKK1; AURKA; AURKB.
Conditions in all cases: concentration: 1 μM, replicates: in singlicate; n = 1
The subject of the next test is T1, ADCK3.
T1 construct: gene CABC1

Another test relates to T2, AMPK-alpha1.
T2 construct: gene PRKAA1

In the next test the test system is T3, AMPK-alpha2.
T3 construct: gene PRKAA2

The next test relates to T4, ARK5.
T4 construct: gene NUAK1

A further test relates to T5, ASK1.
T5 construct: gene MAP3K5

The next test relates to T6, ASK2.
T6 construct: gene MAP3K6

Molecules are shown by their SMILES.
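Also: KINOMEscan kinase panel screen.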

Take `CCCc1ccc(S(=O)(=O)NC2CCN(c3ccnc(Nc4ccc(OC)cc4)n3)C2)cc1` (stereo not drawn) [GSK1379737]: the “%Inh” value with ABL2 came to 14%; in the test on ACVR1B, 0%; in the test on ACVR1 it was 0%; in the test on ACVR2A it was 0%; with ACVR2B, 0%; in the test on ACVRL1, 0%. For the same molecule, the “%Inh” value with ADCK3 is recorded as 0%; with ADCK4, 66%; with AKT1 it was 0%; in the test with AKT2, 0%; with AKT3 it was 0%; in the test with ALK it was 30%. Also, the “%Inh” value with AMPK-alpha1, in the test on AMPK-alpha2, in the test on ANKK1, in the test on ARK5, in the test with ASK1 and in the test on ASK2 was 0% throughout. In addition, the entries for the “%Inh” value in the test with AURKA and in the test with AURKB were 0% and 32%, respectively.

`FC(F)(F)c1ccc(-c2cc(-c3c[nH]nc3-c3ccccn3)ccn2)cc1` [GW599550]: the “%Inh” value in the test with ABL2 is recorded as 16%; with ACVR1B, 46%; with ACVR1 it was 16%; in the test on ACVR2A, 0%; with ACVR2B, 34%; with ACVRL1, 0%. Moreover, the “%Inh” value is listed as 9% in the test with ADCK3; 37% in the test with ADCK4; 0% in the test on AKT1; 0% in the test with AKT2; 0% in the test on AKT3; 24% with ALK. Also, the “%Inh” value amounted to 4% with AMPK-alpha1; 16% in the test with AMPK-alpha2; 20% in the test with ANKK1; 0% with ARK5; 5% in the test with ASK1; 0% in the test on ASK2. Also, the “%Inh” value in the test with AURKA was 18%; in the test with AURKB it was 17%.

Turning to `FC(F)(F)c1ccc(-c2nn3ncccc3c2-c2ccnc(Nc3cccc(C(F)(F)F)c3)n2)cc1` [GW828205], the “%Inh” value was found to be 16% in the test with ABL2; 24% in the test on ACVR1B; 0% in the test on ACVR1; 6% in the test on ACVR2A; 19% in the test with ACVR2B; 10% with ACVRL1. Besides, the “%Inh” value in the test with ADCK3 was 23%; in the test on ADCK4 it was 0%; with AKT1, 0%; in the test on AKT2, 0%; in the test on AKT3 it was 15%; in the test with ALK, 0%. For the same molecule, the “%Inh” value stood at 12% with AMPK-alpha1; 0% with AMPK-alpha2; 0% in the test on ANKK1; 6% in the test on ARK5; 0% in the test on ASK1; 0% in the test on ASK2. In addition, the “%Inh” value in the test with AURKA amounted to 0%; in the test on AURKB, 14%.

On to `COc1ccc(NC(=O)c2ccc(-c3cc(-c4nnc(C)o4)ccc3C)cc2)cc1` [GW595885], for which the “%Inh” value with ABL2 is given as 16%; in the test on ACVR1B, 0%; in the test on ACVR1, 0%; in the test on ACVR2A, 0%; in the test with ACVR2B it was 5%; with ACVRL1 it was 0%. Further, the “%Inh” value in the test with ADCK3 is reported as 0%; with ADCK4 it was 28%; in the test on AKT1, 0%; in the test with AKT2, 0%; in the test on AKT3, 0%; with ALK it was 36%. Also, the “%Inh” value was determined as 0% in the test with AMPK-alpha1; 14% in the test with AMPK-alpha2; 0% in the test on ANKK1; 0% in the test with ARK5; 10% in the test with ASK1; 15% with ASK2. The “%Inh” value with AURKA is given as 0%; in the test with AURKB it was 26%.

As to `CSc1nn2c(=O)cc(N3CCOCC3)nc2n1Cc1cccc(Cl)c1Cl` [GSK2347225], the “%Inh” value in the test with ABL2 came to 14%; in the test with ACVR1B it was 0%; in the test with ACVR1, 18%; in the test on ACVR2A it was 0%; in the test with ACVR2B it was 12%; in the test on ACVRL1, 0%. Further, the “%Inh” value in the test with ADCK3 was 18%; with ADCK4 it was 28%; with AKT1 it was 0%; with AKT2, 9%; in the test with AKT3, 1%; with ALK, 30%. Besides, the “%Inh” value was 11% in the test with AMPK-alpha1; 20% in the test with AMPK-alpha2; 19% in the test with ANKK1; 7% in the test with ARK5; 14% with ASK1; 0% with ASK2. Further, the figures for the “%Inh” value in the test on AURKA and with AURKB were 21% and 0%, respectively.

As for `COc1cc2ncnc(Nc3ccc(OCc4ccccc4Br)c(Cl)c3)c2cc1OC.Cl` [GI261590], the “%Inh” value in the test with ABL2 stood at 16%; with ACVR1B, 0%; with ACVR1, 0%; with ACVR2A, 0%; in the test on ACVR2B, 4%; with ACVRL1, 0%. The “%Inh” value in the test with ADCK3 was determined as 22%; in the test on ADCK4, 37%; with AKT1, 0%; in the test with AKT2 it was 5%; in the test with AKT3, 0%; with ALK, 39%. In addition, the “%Inh” value with AMPK-alpha1 came out at 11%; with AMPK-alpha2, 0%; in the test on ANKK1, 0%; in the test on ARK5, 3%; in the test on ASK1, 10%; with ASK2, 0%. Further, the “%Inh” value came out at 1% in the test with AURKA and 35% in the test with AURKB.

For the molecule `CC(C)N1CCC(n2cnc(-c3ccc(F)cc3)c2-c2ccnc(N)n2)CC1` [SB-223132], the “%Inh” value in the test on ABL2 worked out at 0%; in the test with ACVR1B, 0%; with ACVR1 it was 0%; with ACVR2A, 22%; in the test on ACVR2B it was 25%; in the test on ACVRL1 it was 0%. Besides, the “%Inh” value was 31% in the test on ADCK3; 0% with ADCK4; 3% with AKT1; 0% in the test with AKT2; 0% in the test on AKT3; 12% in the test with ALK. The “%Inh” value with AMPK-alpha1 is 0%; in the test with AMPK-alpha2 it was 11%; in the test with ANKK1, 0%; with ARK5, 0%; in the test on ASK1 it was 1%; in the test on ASK2, 0%. Moreover, the “%Inh” value in the test with AURKA and in the test on AURKB was 0% in each case.

Take `O=C(Nc1ccccc1)Nc1ccc(Oc2ccc3nccn3n2)cc1`: the “%Inh” value is 27% with ABL2; 0% with ACVR1B; 5% with ACVR1; 24% in the test with ACVR2A; 9% in the test with ACVR2B; 0% with ACVRL1. Besides, the “%Inh” value with ADCK3 is on record as 15%; in the test with ADCK4, 1%; in the test on AKT1, 13%; with AKT2, 0%; in the test on AKT3 it was 10%; with ALK, 0%. Besides, the “%Inh” value is 25% in the test with AMPK-alpha1; 0% with AMPK-alpha2; 0% in the test with ANKK1; 0% with ARK5; 8% in the test on ASK1; 0% in the test with ASK2. Moreover, the “%Inh” value came to 0% in the test with AURKA and 68% in the test on AURKB.

On to `Cn1ccc2ncnc(Oc3ccc(NC(=O)Nc4cccnc4)c(Cl)c3)c21`, for which the “%Inh” value is reported as 11% with ABL2; 0% in the test with ACVR1B; 0% in the test with ACVR1; 0% with ACVR2A; 0% with ACVR2B; 0% in the test on ACVRL1. The “%Inh” value in the test on ADCK3 stood at 0%; in the test on ADCK4, 0%; with AKT1, 0%; with AKT2 it was 8%; in the test on AKT3, 0%; in the test with ALK, 0%. The “%Inh” value came to 4% in the test with AMPK-alpha1; 9% in the test with AMPK-alpha2; 0% with ANKK1; 3% in the test on ARK5; 5% in the test with ASK1; 0% with ASK2. In addition, the results for the “%Inh” value in the test on AURKA and in the test on AURKB were 18% and 47%, respectively.

As for `CN1c2ccc(-c3ccc(C(=O)NCCO)cc3)cc2-c2[nH]ncc2S1(=O)=O`, the “%Inh” value in the test on ABL2 is reported as 7%; with ACVR1B it was 0%; with ACVR1, 22%; with ACVR2A, 0%; with ACVR2B it was 2%; in the test on ACVRL1 it was 0%. In addition, the “%Inh” value in the test on ADCK3 is 0%; in the test with ADCK4, 3%; with AKT1, 11%; with AKT2 it was 0%; in the test on AKT3 it was 12%; in the test on ALK, 44%. The “%Inh” value in the test on AMPK-alpha1 was 16%; in the test on AMPK-alpha2 it was 0%; in the test with ANKK1 it was 0%; with ARK5, 0%; in the test with ASK1 it was 34%; with ASK2, 3%. In addition, the entries for the “%Inh” value with AURKA and in the test with AURKB were 0% and 37%, respectively.

In the case of `CC(=O)Nc1n[nH]c2ncc(-c3ccccc3)cc12` [SB-548492], the “%Inh” value is listed as 11% in the test on ABL2; 2% with ACVR1B; 13% in the test on ACVR1; 37% with ACVR2A; 10% in the test on ACVR2B; 0% with ACVRL1. The “%Inh” value in the test with ADCK3 is given as 0%; in the test on ADCK4, 0%; with AKT1, 0%; with AKT2 it was 0%; with AKT3, 5%; in the test with ALK, 0%. The “%Inh” value with AMPK-alpha1 is listed as 10%; with AMPK-alpha2, 1%; in the test on ANKK1, 20%; in the test with ARK5, 0%; in the test on ASK1 it was 20%; with ASK2, 23%. Moreover, the entries for the “%Inh” value with AURKA and in the test on AURKB were 16% and 17%, respectively.

Take `Clc1cccc(-c2nc(Nc3ccncc3)c3ccccc3n2)c1` [GW873004]: the “%Inh” value in the test with ABL2 amounted to 28%; in the test with ACVR1B it was 72%; with ACVR1, 0%; in the test on ACVR2A it was 25%; in the test with ACVR2B, 15%; in the test on ACVRL1, 9%. In addition, the “%Inh” value is listed as 30% in the test with ADCK3; 20% in the test with ADCK4; 11% in the test with AKT1; 0% in the test on AKT2; 1% in the test with AKT3; 33% with ALK. Besides, the “%Inh” value in the test with AMPK-alpha1 was determined as 30%; in the test with AMPK-alpha2, 9%; with ANKK1 it was 0%; in the test with ARK5, 0%; in the test on ASK1 it was 13%; in the test with ASK2, 0%. Moreover, the entries for the “%Inh” value with AURKA and with AURKB were 0% and 17%, respectively.
